Bioassay records: PubChem BioAssay, National Center for Advancing Translational Sciences (NCATS)
Most compounds without a hit are left out; they make up all but 6.2% or so of the library.
VP16 counter – Gal4-VP16 reporter inhibition counter-screen; Drosophila S2 Gal4-VP16 UAS-luciferase, luminescence, 20 h; 310,000 tested, 3.5% active; AID 2546; Potency, µM (series often up to 53.6 µM), without a hit: top-dose activity, negative = inhibition, hits mostly inhibitors;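 further: Gal4-VP16 expression switched on by copper sulfate through the metallothionein promoter; nearly all actives have a fitted effect of over 50% in size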
Luc counter – Kinase-Glo luciferase inhibition (counter-screen) | Kinase-Glo luciferase, ATP luminescence, 8 min | Potency, µM (doses to about 38.3 µM), for inactives: top-dose activity change, negative = inhibition, usual class: inhibitors | Q27757 | 200,000 tested, 0.28% active; further: nearly all actives have a fitted effect of over 60% in size
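Luminescence was the read-out, taken after 8-minute incubation at ambient temperature. Luciferase turned over luciferin with 10 uM ATP in imidazole pH 7.2 buffer containing KCl, MgCl2, Tween 20 and BSA.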
RORgamma inh – inhibitors of mouse ROR gamma transcriptional activity | Potency, µM (titrated, usually from 53.6 µM), inactives show top-dose activity change, negative = inhibition, hits mostly inhibitors | Drosophila S2 Gal4-RORgamma UAS-luciferase reporter, 20 h | AID 2551 | 310,000 tested, 5.4% active; further: nearly all actives have a fitted effect of over 60% in size
Target sequence (P51450 whole entry, looked up, the tested form may be a part): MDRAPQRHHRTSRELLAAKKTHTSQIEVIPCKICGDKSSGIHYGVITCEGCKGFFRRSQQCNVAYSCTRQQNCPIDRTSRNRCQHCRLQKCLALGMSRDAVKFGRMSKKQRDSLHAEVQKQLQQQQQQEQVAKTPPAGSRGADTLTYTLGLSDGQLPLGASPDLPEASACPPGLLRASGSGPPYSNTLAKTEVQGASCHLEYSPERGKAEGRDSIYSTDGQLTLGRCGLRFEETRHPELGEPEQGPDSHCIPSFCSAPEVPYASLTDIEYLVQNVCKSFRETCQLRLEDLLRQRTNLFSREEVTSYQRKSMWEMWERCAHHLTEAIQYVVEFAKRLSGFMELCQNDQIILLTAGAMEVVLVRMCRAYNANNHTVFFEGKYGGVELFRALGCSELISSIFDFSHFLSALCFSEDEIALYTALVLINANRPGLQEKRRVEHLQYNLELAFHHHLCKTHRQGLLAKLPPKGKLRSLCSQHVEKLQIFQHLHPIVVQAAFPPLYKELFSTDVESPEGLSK
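Drosophila S2 cells stably expressing Gal4-DBD/mouse RORγ fusion under metallothionein promoter plus UAS-luciferase; compound 1 h, then 700 uM CuSO4 induction for 20 h at ambient temperature; inhibition read as reduced luminescence.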
Numbers without * were called inactive; ? = inconclusive; nt = not tested or not shown; [ ] = remark or other dose. The call rests on the fitted dose curve; in most records, active means well fitted curve in the direction sought with a large enough effect; inconclusive means small, poorly fitted or top-dose-only effect, or another doubt; inactive means no such curve, though single readings can be large; an effect the other way counts as inactive or inconclusive. On the % scale 0 is the no-effect control and ±100 the full control effect; potency means the concentration at half of the fitted maximal effect.

SMILES | VP16 counter | Luc counter | RORgamma inh
COc1ccc(-c2cc3nc(C)cc(N)n3n2)cc1 | 10µM* | 7.9µM* | 11µM*
CC[C@H](C)[C@H](NC(=O)[C@H](CC(C)C)NC(=O)[C@H](CC(N)=O)NC(=O)[C@@H](NC(=O)[C@@H](N)Cc1ccc(O)cc1)[C@@H](C)CC)C(=O)N[C@@H](Cc1ccc(O)cc1)C(=O)N[C@@H](CCCN=C(N)N)C(=O)N[C@@H](CC(C)C)C(=O)N[C@@H](CCCN=C(N)N)C(=O)N[C@@H](Cc1ccc(O)cc1)C(N)=O | 1% | nt | -4%
Cc1ccccc1NCCNc1ccccc1C | 11% | -4% | 14%
O=C(Nc1nc(-c2ccccn2)cs1)Nc1ccc(F)cc1F | ? | nt | 3.5µM*
CCOc1cc(CNn2cn[nH]c2=S)cc(Cl)c1OCc1ccccc1F | 6.3µM* | 3% | 7.9µM*
CSc1nc(-c2ccccc2)nc(N2CCCC2)c1C(C)=O | 0% | 0% | -7%
Cc1nnc(NC(=O)C2CCCN(c3ncccn3)C2)s1 (stereo not drawn) | 0% | 3% | -2%
COc1ccc(S(=O)(=O)Nc2ccc(O)c(Sc3ncn[nH]3)c2)cc1 | 6% | 1% | -7%
CC(=O)Nc1cccc2ncccc12 | 2% | 1% | -19%
O=C(O)Cc1c[nH]c2ccc(O)cc12 | nt | -3% | nt
CCc1ccc(NC(=S)N(CCCN2CCOCC2)Cc2ccco2)cc1 | 18% | 0% | ?
COc1ccccc1-c1nccc(NC2CCNCC2)n1 | 0% | nt | -19%
C/C=C\c1ccc(OC)cc1 | -8% | nt | 8%
O=C(COc1c(Br)cc(Br)c2cccnc12)N1CCc2ccccc2C1 | 7.9µM* | -6% | 5.6µM*
CC(=C/C(=O)O)/C=C/c1ccc(Cl)o1 | ? | -1% | -9%
COc1ccccc1NC(=S)NCc1ccco1 | 14% | -4% | 11%
O=C(COC(=O)c1ccccc1)NCc1ccco1 | 1% | -8% | 2%
CC(NC(=O)NC1CCCCC1)C(c1cccs1)N1CCOCC1 (stereo not drawn) | 5% | 1% | 32%
Cc1nccn1CC(=O)N/N=C/c1ccccc1O | ? | nt | 4µM*
O=C(O)CNC(=O)c1ccc(OC(F)F)cc1 | -3% | 3% | -8%
COc1cccc(N2CN(C3CCCCC3)CNC2=S)c1 | -1% | nt | ?
O=C(NC(=S)N1CCc2ccccc21)c1ccccc1Br | 0.89µM* | nt | 0.1µM*
CCOc1ccccc1C(=S)NC1CCCCC1 | ? | nt | 10µM*
COc1ccc(CCCC(=O)N/N=C/c2cccc(OC)c2O)cc1C | 0.13µM* | -1% | 0.22µM*
COc1ccccc1NC(=S)N(C(C)C)C(C)c1ccccn1 (stereo not drawn) | -4%[10 µM] | 0% | 13µM*
SMILES | VP16 counter | Luc counter | RORgamma inh
[N-]=[N+]=NC[C@H](c1ccccc1)N1CCN(Cc2ccccc2)CCC1=O | -1% | nt | 20%
O=S(=O)(Cc1ccc(Cl)cc1)Nc1ccc(Cl)cn1 | 6% | 0% | 7%
CCOc1ccccc1Nc1nc2ccccc2[nH]1 | ? | -2% | -4%
Brc1cccc(/C=N/Nc2nc(N3CCCCC3)nc(N3CCCCC3)n2)c1 | 0% | -2% | -5%
O=c1c2ccccc2nc2n1C(CSCc1ccc(Cl)cc1Cl)CS2 (stereo not drawn) | 22µM* | 2% | -2%
O=C1c2ccccc2C(=O)C1c1ccnc2ccccc12 | ? | -24% | ?
CC(C)(C)C(=O)NC(=S)NNC(=O)c1ccc(Cl)cc1Cl | ? | -2% | 2µM*
O=[N+]([O-])c1ccc(Cc2nnc(-c3ccc(F)cc3)o2)cc1 | -15%[10 µM] | 12% | -22%
CC(C)(C)c1ccc(OCc2ccc(C(=O)N/N=C/c3ccc([N+](=O)[O-])cc3)o2)cc1 | 10µM* | -5% | ?
O=C(O)c1ccccc1-n1c2ccccc2c2ccccc21 | 7% | nt | 0%
COc1ccc(CNC(=O)c2cnn3c(C(F)F)cc(C)nc23)cc1OC | -3% | 5% | -1%
CCN(CC)CCCNc1nc(SC)nc2sc3c(c12)CCN(C)C3 | -12% | nt | 6%
CN(C)/C=C1/C=C(C=O)OC1=O | -10% | nt | 5%
N=C1C(c2ccccc2)=C(O)CN1CCCO | -12% | -2% | 3%
CC1=C(C(=O)OCC(C)C)C(c2cccs2)NC(=S)N1 (stereo not drawn) | 2.5µM* | nt | 11µM*
Cn1nccc1C(=O)NC(=S)Nc1sc2c(c1C#N)CCCCC2 | 3% | 0% | -35%
Cc1nc(S/C(=C/c2ccc(-c3ccc(C(=O)O)cc3)o2)C(=O)O)n[nH]1 | -7% | nt | -13%
CC(C)(C)OC(=O)CNC(=O)c1[nH]cnc1C(=O)NCC(=O)OCc1ccccc1 | 6% | nt | ?
CCOC(=O)c1oc2c(c1C)/C(=N/O)CCC2 | 0% | 11µM* | 0%
COc1ccc(N2CC(O)=C(c3nc(-c4ccc(F)cc4)cs3)C2=N)cc1OC | 1% | 6% | ?
CCN(CC)S(=O)(=O)c1ccc2c(c1)nc(SCC(=O)N1CCOCC1)n2-c1ccccc1OC | 4% | 1% | 4%
Cc1cc(C)n(-c2nc3nonc3nc2-n2nc(C)cc2C)n1 | nt | -2% | 4%[0.365 µM]
Cc1ccc(NC(=S)N(CCN(C)C)C(C)c2ccco2)c(C)c1 (stereo not drawn) | 2% | nt | -37%
CCN(C(=O)c1ccc(C(C)(C)C)cc1)c1nnc(Cn2nnc3ccccc32)s1 | 5.6µM* | 12% | ?
O=C(CCNC(=O)N1CC(=O)Nc2ccccc21)Nc1ccc(Cl)cc1 | -4% | nt | 11%
SMILES | VP16 counter | Luc counter | RORgamma inh
Cc1ccc(/C=N/NC(=O)Cn2nc(C)c([N+](=O)[O-])c2C)o1 | 1% | nt | -42%
CC1CCN(S(=O)(=O)c2cc(C(=O)N3CCN(c4ncccn4)CC3)ccc2Br)CC1 | 7.1µM* | 1% | 33%
Cc1cc(Cl)ccc1Nc1sc(C(=O)c2cc3cc(Cl)ccc3o2)c(N)c1C#N | nt | -3%[7.66 µM] | nt
COc1ccc(NC(=O)c2ccc(NC(=O)c3cccs3)cc2)cc1 | ? | nt | 7.1µM*
COc1ccc(C(=O)c2c(C)c3ccccc3n2CC(O)CNC(C)C)cc1 (stereo not drawn) | 20µM* | -2% | 7.9µM*
COc1ccccc1N1CCN(CC(=O)Nc2nccs2)CC1 | -6% | nt | -6%
Cc1ccc2nc(C)c(C(=O)N/N=C/c3cccs3)cc2c1 | 0% | -8% | 16%
CCN(CC)C(=O)CSc1nc(C)cc(-c2cccs2)c1C#N | 9% | -4% | 10µM*
COc1ccc(/C=N/N=C2\SCC(=O)N2c2c(C)n(C)n(-c3ccccc3)c2=O)cc1OC | 0% | -2% | ?
O=C(NCc1ccc2c(c1)OCO2)Nc1ccc(F)cc1 | 7% | nt | 41%
CCNc1nc(NCC)nc(N(C)N)n1 | ? | 0% | 7.1µM*
Cc1cc(Cl)nc(Cl)c1C(=O)NC(=O)NCCC(C)C | -6% | 0% | 1%
COc1cc(OC)cc(C(=O)NCc2ccc3c(c2)OCO3)c1 | 2% | nt | 28%
COc1cc(Cl)c(C)cc1NC(=O)CCNC(=O)c1ccco1 | 4% | nt | -3%
CC(C)(C)Cc1nnc(NC(=O)c2ccc3c(c2)OCO3)s1 | 9% | nt | 3%
Cc1ccc(S(=O)(=O)N(CC(=O)O)c2ccc(Cl)cc2)cc1 | nt | 2% | nt
